Assay [1] in a line: small molecules captured by biotinylated probe aFSTL3 – biochemical, small-molecule microarray, fluorescence 635/667, stem cell growth factor project, primary screen (AID 1064).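 Also: measures binding of the biotinylated anti-FSTL3 antibody to printed compounds.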 Particulars: higher = more signal.
Assay [2] is described as follows: binders from COS7 lysate, DM2A8 probe, primary screen, torsin A project, cell lysate, small-molecule microarray, fluorescence 635/667 (AID 1065). To be noted: higher = more signal, COS7 lysate expressing mutant human TOR1A.
Assay [3] can be described thus: small molecules captured by biotinylated probe aFGF2 – biochemical, small-molecule microarray, fluorescence 635/667, stem cell growth factor project, primary screen (AID 1067).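 Also: measures binding of biotinylated aFGF2 protein to printed compounds on slides; z-score merges feature fluorescence and signal-to-noise across triplicate slides.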 To be noted: higher = more signal.
A short description of assay [4]: small molecules captured by biotinylated probe aFGF10 – biochemical, small-molecule microarray, fluorescence 635/667, stem cell growth factor project, primary screen (AID 1071).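 Also: score merges 667 nm spot intensity and signal to noise from triplicate slides.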 To be noted: higher = more signal.
Assay [5] deals with Neurogenic locus notch homolog protein 2 (Homo sapiens) (UniProt Q04721). Description: small molecules binding Notch2 protein – biochemical, small-molecule microarray, 635 nm fluorescence, stem cell growth factors, primary screen (AID 1073). To be noted: higher = more signal.
Assay [6] concerns the target Pro-neuregulin-1, membrane-bound isoform (Homo sapiens) (UniProt Q02297). Nature of the assay: small molecules binding neuregulin-1 protein – biochemical, small-molecule microarray, fluorescence 635/667, psychiatric disease protein project, primary screen (AID 1075).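 Also: score combines 667 nm spot fluorescence with signal to noise.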 Particulars: NRG1 binding, 635 nm fluorescence, higher = more signal.
In assay [7] the test system is Neuregulin-1 EGF-like domain. Description: small molecules binding NRG1 EGF domain – biochemical, small-molecule microarray, 635 nm fluorescence, primary screen (AID 1081).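 Also: binding of the protein to compounds printed on small-molecule microarray slides.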 Particulars: higher = more signal.
The nature of assay [8]: FRG1 expression reporter modulators in myotubes – cell-based, C2C12 myotubes, firefly/Renilla luciferase, luminescence, FRG1 inhibition for FSHD, primary screen (AID 1084). To be noted: FRG1 promoter luciferase, higher = more signal, called active from +8 up or from −8 down.
Assay [9] is described as follows: small molecules captured by biotinylated probe aFST – biochemical, small-molecule microarray, fluorescence 635/667, stem cell growth factor project, primary screen (AID 1086).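 Also: score merges 667 nm fluorescence with signal-to-noise of each printed compound spot.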 To be noted: higher = more signal.
A short description of assay [10]: binders of probe aHhip on microarray, primary screen, stem cell growth factor project, biochemical, small-molecule microarray, fluorescence 635/667 (AID 1087).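 Also: score merges spot fluorescence at 667nm with spot signal to noise ratio.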 Particulars: higher = more signal.
Assay [11] concerns PRMT1 (protein arginine N-methyltransferase 1). Description: small molecules binding arginine methyltransferase PRMT1 – biochemical, small-molecule microarray, 635 nm fluorescence, primary screen (AID 1088).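 Also: binding of Prmt1 protein to compounds spotted on small-molecule microarray slides.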 Particulars: higher = more signal.
Assay [12] can be described thus: growth effects on S. cerevisiae YJM789 – YJM789 clinical isolate, OD600, 24 h, basal, primary screen (AID 1089).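 Also: growth of clinical yeast isolate S. cerevisiae YJM 789 seeded 1000 cells per well; test concentration not given here.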 To be noted: higher = more signal, called active from +8 up or from −8 down.
Assay [13] can be described thus: S. pombe growth modifiers, basal conditions – strain 972, OD600, 24 h, no modulator, primary screen (AID 1090).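 Also: basal condition with compound alone and no growth modifier present; test concentration not given here.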 To be noted: S. pombe 972 growth, higher = more signal, called active from +8 up or from −8 down.
Assay [14] in a line: budding yeast growth modifiers under rapamycin – strain BY4716, OD600, 96 h, primary screen (AID 1091). Also: test concentration not given here. To be noted: S. cerevisiae BY4716 + rapamycin, higher = more signal, called active from +8 up or from −8 down.
The target of assay [15] is Torsin-1A-interacting protein 2 (Homo sapiens) (UniProt Q8NFQ8). Description: small molecules binding lysate-expressed LULL1 – cell lysate, human LULL1 lysate, 635/667 nm fluorescence, primary screen (AID 1092).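 Also: score merges per-feature 667 nm fluorescence with signal-to-noise.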 Particulars: small-molecule microarray, hLULL1 lysate binding, 635 nm fluorescence; higher = more signal.
Assay [16] in a line: optical density change of DRC41 E. coli – strain DRC41, OD650, 24 h, E. coli filamentation project, primary screen (AID 1093).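 Also: MC1000 strain lacking acrAB efflux and sulA so SOS filamentation is blocked; test concentration not given here.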 Particulars: E. coli DRC41 growth, higher = more signal, called active from +8 up or from −8 down.
Assay [17] is described as follows: probe aLefty2 binding to arrayed compounds – biochemical, biotinylated probe, 635/667 nm fluorescence, primary screen (AID 1094).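 Also: score merges spot fluorescence near 667 nm with spot signal-to-noise ratio.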 To be noted: small-molecule microarray, higher = more signal.
In assay [18] the test system is Noggin (protein binding on small-molecule microarray). Nature of the assay: small molecules binding Noggin protein – biochemical, 635/667 nm fluorescence, primary screen (AID 1095).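 Also: score merges 667 nm feature fluorescence with signal to noise over triplicate slides.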 Particulars: 635 nm fluorescence, higher = more signal.
Assay [19] concerns the target Neurogenic locus notch homolog protein 3 (Homo sapiens) (UniProt Q9UM47). Description: small molecules binding NOTCH3 protein – biochemical, 635/667 nm fluorescence, primary screen (AID 1096). Particulars: small-molecule microarray, 635 nm fluorescence, higher = more signal.
A short description of assay [20]: probe aEGFR binding to arrayed compounds – biochemical, biotinylated probe, 635/667 nm fluorescence, primary screen (AID 1097).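 Also: probe is a biotinylated anti-EGFR antibody binding compounds printed on slides; score combines fluorescence near 667 nm and signal to noise of each spot.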 Particulars: small-molecule microarray, higher = more signal.

Active and inactive are the calls of the source.

Sequence of Torsin-1A-interacting protein 2 (Homo sapiens) (Q8NFQ8 whole entry, looked up): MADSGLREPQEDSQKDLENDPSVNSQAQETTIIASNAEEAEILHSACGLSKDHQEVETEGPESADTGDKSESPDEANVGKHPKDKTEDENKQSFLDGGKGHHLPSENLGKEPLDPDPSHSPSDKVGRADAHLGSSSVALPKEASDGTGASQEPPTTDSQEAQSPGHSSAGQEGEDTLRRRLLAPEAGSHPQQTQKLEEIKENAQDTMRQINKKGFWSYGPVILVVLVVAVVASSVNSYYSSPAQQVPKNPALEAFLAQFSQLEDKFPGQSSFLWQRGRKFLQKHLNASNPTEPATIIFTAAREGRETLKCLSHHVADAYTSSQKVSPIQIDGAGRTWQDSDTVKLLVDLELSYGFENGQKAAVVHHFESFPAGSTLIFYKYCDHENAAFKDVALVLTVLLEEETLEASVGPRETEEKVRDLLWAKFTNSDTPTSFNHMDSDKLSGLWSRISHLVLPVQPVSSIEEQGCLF
Sequence of Pro-neuregulin-1, membrane-bound isoform (Homo sapiens) (Q02297 whole entry, looked up, the tested form may be a part, canonical isoform): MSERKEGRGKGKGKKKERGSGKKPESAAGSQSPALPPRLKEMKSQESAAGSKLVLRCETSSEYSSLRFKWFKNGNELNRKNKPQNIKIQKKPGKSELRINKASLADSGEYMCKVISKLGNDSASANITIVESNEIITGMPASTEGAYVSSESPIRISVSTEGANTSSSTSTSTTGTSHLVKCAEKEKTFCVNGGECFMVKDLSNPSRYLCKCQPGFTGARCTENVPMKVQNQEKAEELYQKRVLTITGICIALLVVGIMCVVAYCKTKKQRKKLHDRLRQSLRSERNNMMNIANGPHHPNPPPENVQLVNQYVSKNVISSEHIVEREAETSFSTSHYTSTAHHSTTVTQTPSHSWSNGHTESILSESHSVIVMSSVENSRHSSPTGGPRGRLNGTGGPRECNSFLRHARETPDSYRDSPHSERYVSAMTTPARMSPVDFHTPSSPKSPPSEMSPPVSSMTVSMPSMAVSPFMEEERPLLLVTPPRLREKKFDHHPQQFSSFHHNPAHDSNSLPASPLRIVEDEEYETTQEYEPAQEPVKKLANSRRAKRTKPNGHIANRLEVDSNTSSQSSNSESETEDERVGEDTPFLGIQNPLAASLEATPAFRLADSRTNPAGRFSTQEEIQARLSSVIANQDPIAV
Sequence of Neurogenic locus notch homolog protein 2 (Homo sapiens) (Q04721 whole entry, looked up, canonical isoform): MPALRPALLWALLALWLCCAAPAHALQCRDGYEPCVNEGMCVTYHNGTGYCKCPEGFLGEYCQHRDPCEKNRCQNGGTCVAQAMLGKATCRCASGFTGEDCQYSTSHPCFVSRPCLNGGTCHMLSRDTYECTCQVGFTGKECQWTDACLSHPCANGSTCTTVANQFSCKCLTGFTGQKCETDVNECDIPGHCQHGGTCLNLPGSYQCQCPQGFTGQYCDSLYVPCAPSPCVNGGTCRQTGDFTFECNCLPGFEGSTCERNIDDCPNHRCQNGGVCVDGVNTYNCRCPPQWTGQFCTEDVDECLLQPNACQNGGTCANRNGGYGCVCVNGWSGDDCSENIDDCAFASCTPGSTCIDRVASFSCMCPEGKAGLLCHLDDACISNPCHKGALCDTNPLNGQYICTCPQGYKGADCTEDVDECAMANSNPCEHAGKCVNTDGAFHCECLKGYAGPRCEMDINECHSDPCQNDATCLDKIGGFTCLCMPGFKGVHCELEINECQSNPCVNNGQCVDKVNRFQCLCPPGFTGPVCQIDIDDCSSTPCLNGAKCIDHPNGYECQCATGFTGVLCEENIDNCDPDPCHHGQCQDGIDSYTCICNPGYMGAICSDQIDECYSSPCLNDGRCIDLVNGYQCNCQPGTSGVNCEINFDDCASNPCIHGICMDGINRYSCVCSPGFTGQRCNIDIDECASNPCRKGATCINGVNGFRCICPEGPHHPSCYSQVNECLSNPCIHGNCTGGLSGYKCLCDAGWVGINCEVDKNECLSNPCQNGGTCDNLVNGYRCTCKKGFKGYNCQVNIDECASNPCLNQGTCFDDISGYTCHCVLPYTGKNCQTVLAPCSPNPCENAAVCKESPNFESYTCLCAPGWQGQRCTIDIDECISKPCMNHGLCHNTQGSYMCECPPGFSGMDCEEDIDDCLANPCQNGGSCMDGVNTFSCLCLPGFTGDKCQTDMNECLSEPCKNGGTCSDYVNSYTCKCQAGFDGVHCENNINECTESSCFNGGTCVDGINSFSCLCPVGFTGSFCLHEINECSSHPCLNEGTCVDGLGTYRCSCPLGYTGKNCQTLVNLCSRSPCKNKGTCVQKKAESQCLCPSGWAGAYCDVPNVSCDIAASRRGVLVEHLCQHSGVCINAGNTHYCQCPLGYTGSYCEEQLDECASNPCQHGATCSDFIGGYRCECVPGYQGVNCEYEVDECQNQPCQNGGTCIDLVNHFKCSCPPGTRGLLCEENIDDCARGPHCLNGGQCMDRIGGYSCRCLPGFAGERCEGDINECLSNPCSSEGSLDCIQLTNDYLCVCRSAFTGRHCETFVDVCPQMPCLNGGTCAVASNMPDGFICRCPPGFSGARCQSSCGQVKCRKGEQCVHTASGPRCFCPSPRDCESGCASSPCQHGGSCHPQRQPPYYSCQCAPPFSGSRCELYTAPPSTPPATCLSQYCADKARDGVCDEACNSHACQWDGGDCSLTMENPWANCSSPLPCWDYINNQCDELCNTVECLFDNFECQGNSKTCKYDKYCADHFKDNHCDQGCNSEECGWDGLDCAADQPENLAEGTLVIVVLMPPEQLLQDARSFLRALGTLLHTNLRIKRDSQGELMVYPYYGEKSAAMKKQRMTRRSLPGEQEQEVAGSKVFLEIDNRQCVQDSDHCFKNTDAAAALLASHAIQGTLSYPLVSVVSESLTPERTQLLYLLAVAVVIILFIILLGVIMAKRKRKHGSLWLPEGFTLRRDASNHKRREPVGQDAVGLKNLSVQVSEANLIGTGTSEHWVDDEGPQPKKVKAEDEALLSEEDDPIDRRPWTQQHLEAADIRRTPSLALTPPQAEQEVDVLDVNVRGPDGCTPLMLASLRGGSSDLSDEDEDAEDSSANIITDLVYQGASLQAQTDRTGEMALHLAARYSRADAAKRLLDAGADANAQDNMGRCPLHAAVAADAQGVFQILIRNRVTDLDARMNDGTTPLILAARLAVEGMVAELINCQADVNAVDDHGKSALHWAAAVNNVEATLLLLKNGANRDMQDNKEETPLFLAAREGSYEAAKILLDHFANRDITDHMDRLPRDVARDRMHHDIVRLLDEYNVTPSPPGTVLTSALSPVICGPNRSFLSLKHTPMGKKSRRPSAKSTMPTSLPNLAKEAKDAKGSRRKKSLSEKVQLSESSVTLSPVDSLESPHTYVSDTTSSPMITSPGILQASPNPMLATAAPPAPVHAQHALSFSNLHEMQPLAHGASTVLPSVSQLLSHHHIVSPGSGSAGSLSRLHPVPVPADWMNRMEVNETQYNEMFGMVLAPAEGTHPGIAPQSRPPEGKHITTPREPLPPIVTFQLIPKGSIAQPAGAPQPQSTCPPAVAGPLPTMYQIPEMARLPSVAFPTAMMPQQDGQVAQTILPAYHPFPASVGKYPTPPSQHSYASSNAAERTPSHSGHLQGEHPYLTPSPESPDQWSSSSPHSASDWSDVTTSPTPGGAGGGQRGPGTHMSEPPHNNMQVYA

For `NCCCC[C@@H]1NC(=O)[C@H]2C[C@@H](C(=O)O)[C@@H](c3cccc(OCCO)c3)N2C1=O`, the composite z-score in assay [1] is 1.34; in assay [2] it was 1.57; in assay [3] it was 0.097; in assay [4], 0.856; in assay [5] it was 1.61; in [6], 2.05. The composite z-score in [7] is 1.4; in assay [9], 2.16; in [10], -0.0474; in assay [11], 1.53; in [15], 3.33; in [17], 0.781. In addition, the composite z-score in assay [18] is 1.85; in assay [19], 1.02; in assay [20], 0.703. The z-score in [8] is 0.805 (inactive); in assay [12], 1.42 (inactive); in assay [13], -1.66 (inactive); in assay [14] it was -0.503 (inactive); in [16], -1.31 (inactive).
With `C=CCN1C(=O)[C@]2(O[C@H](CCO)[C@@H]([Si](C)(C)c3ccc(OC)cc3)[C@@H]2C)c2ccccc21`, the composite z-score in assay [1] was -0.277; in assay [2] it was -0.313; in assay [3], -0.144; in assay [4], -0.314; in assay [5] it was -0.599; in assay [6], 0.174. Besides, the composite z-score in assay [7] was 0.122; in [9], -0.488; in assay [10], -0.0933; in [11], -0.539; in assay [15], 0.602; in assay [17], -0.0962. The composite z-score was -0.788 in assay [18], -0.593 in [19] and -0.178 in assay [20]. Also, the z-score in assay [8] was -3.89 (inactive); in [12], -2.75 (inactive); in assay [13], -3.07 (inactive); in [14], 5.72 (inactive); in [16], -0.41 (inactive).
Regarding `CN(C)CCCC[C@@H]1NC(=O)[C@@H]2C[C@H](C(=O)NCc3ccc(F)cc3)[C@H](c3ccc(O)cc3)N2C1=O`, the composite z-score in [1] is 0.274; in assay [2] it was 0.295; in assay [3], -0.103; in assay [4], 0.203; in assay [5], -0.446; in assay [6] it was 0.625. Besides, the composite z-score in [7] was 1.49; in assay [9], -0.512; in [10], -0.191; in assay [11], 1.34; in [15], 2.72; in assay [17], 0.164. Further, the composite z-score was determined as 1.9 in assay [18], 0.968 in assay [19] and 0.364 in assay [20]. Further, the z-score in assay [8] is 0.254 (inactive); in assay [12] it was 0.582 (inactive); in assay [13], -1.4 (inactive); in assay [14] it was 0.0709 (inactive); in assay [16], -0.585 (inactive).
Consider `CCc1cccc(NC(=O)O[C@H]2[C@H](OC(=O)Nc3ccc4c(c3)OCO4)[C@H](OC(=O)Nc3ccc4c(c3)OCO4)[C@@H](OC)O[C@@H]2CO)c1`, for which the composite z-score in assay [1] is 0.0053; in assay [2] it was 0.052; in assay [3], -0.0158; in assay [4], 0.263; in assay [5] it was 0.603; in assay [6], 0.979. For the same molecule, the composite z-score was 1.32 in [7]; 0.318 in assay [9]; -0.0645 in assay [10]; 1.55 in assay [11]; 3.05 in assay [15]; 0.0386 in [17]. In addition, the composite z-score is 0.795 in assay [18], 1.08 in assay [19] and -0.13 in assay [20]. Further, the z-score in assay [8] was 4.53 (inactive); in assay [12], 1.5 (inactive); in assay [13] it was 1.09 (inactive); in assay [14], 7.36 (inactive); in [16], 0.641 (inactive).
With `C=CCC(OC(C)=O)[C@@H]1[C@@H](N(Cc2cccc3ccccc23)C(=O)c2ccc(-c3ccccc3)cc2)c2cc(OCCCO)ccc2N1C(=O)c1ccc2ccccc2n1` (stereo not given in full), the composite z-score is -0.093 in assay [1]; 0.116 in assay [2]; -0.0158 in [3]; 0.0632 in assay [4]; 0.285 in assay [5]; 0.298 in assay [6]. Besides, the composite z-score in [7] was found to be 0.037; in [9] it was 0.386; in assay [10] it was 0.28; in assay [11], 0.929; in [15], 1.01; in assay [17] it was 0.157. Moreover, the composite z-score in [18] is 0.37; in [19] it was 0.296; in assay [20], -0.0271. In addition, the z-score in assay [8] was -0.612 (inactive); in [12] it was -0.637 (inactive); in assay [13], 0.651 (inactive); in [14], -0.0728 (inactive); in assay [16] it was -0.747 (inactive).
Turning to `NC(=O)N1C(=O)C2C(C1=O)C1C=C(CCCO)C2C(c2ccc(CN3CCCC3)cc2)N1Cc1cccc(OC(F)(F)F)c1` (stereo not given), the composite z-score is -0.0367 in [1]; 0.145 in assay [2]; 0.028 in assay [3]; 0.173 in assay [4]; 0.185 in [5]; -0.299 in assay [6]. In addition, the composite z-score was 1.03 in assay [7]; 0.0635 in assay [9]; -0.0296 in [10]; 1.33 in [11]; 1.28 in [15]; 0.0472 in assay [17]. Besides, the composite z-score in [18] is 0.623; in [19], 0.0057; in assay [20], -0.0286. Also, the z-score in [8] is -0.0987 (inactive); in [12], -1.11 (inactive); in assay [13], -2.67 (inactive); in assay [14], -2.1 (inactive); in assay [16] it was 0.489 (inactive).
Regarding `C=CCC(OC(C)=O)[C@@H]1[C@@H](N(Cc2ccc(-c3cccc(C(F)(F)F)c3)o2)C(=O)c2cccc3ccccc23)c2cc(OCCCO)ccc2N1C(=O)c1ccc2ccccc2n1` (stereo not given in full), the composite z-score was 0.672 in assay [1]; 0.584 in [2]; -0.0242 in [3]; 0.232 in assay [4]; -0.381 in assay [5]; 0.0262 in assay [6]. The composite z-score was -0.393 in assay [7]; -0.111 in assay [9]; 0.185 in [10]; 0.24 in assay [11]; -0.039 in assay [15]; -0.0209 in assay [17]. The composite z-score in [18] was -0.029; in assay [19] it was -0.684; in assay [20], -0.132. Besides, the z-score in [8] was -0.147 (inactive); in assay [12], 0.75 (inactive); in assay [13], 0.835 (inactive); in assay [14] it was 0.356 (inactive); in assay [16] it was -0.746 (inactive).
On to `CCCC=C(CCC)[C@@H](NC(=O)c1ccccc1)c1ccc(C(=O)OC)cc1`, for which the composite z-score in assay [1] was 0.0872; in [2], 0.78; in assay [3], 0.502; in assay [4] it was 0.752; in [5] it was 0.541; in assay [6], -0.0843. The composite z-score was 1.19 in assay [7]; 1.01 in assay [9]; 1.09 in assay [10]; 0.661 in [11]; 2.56 in [15]; 0.688 in assay [17]. The composite z-score amounted to 0.748 in assay [18], 0.997 in assay [19] and 0.23 in assay [20]. The z-score in assay [8] is 3.19 (inactive); in assay [12], -0.532 (inactive); in assay [13], -1.5 (inactive); in [14], -0.938 (inactive); in assay [16] it was 0.689 (inactive).
Consider `CC(C)=CCN(C(=O)C#Cc1ccccc1)[C@H](CO)c1ccccc1`, for which the composite z-score in assay [1] is -0.591; in assay [2], 0.645; in assay [3], -0.0692; in [4], 0.118; in assay [5], 0.248; in [6], -0.141. The composite z-score is 0.283 in assay [7]; 0.223 in assay [9]; -0.0994 in [10]; 0.95 in assay [11]; 1.2 in assay [15]; -0.116 in assay [17]. Besides, the values for the composite z-score in assay [18], in [19] and in assay [20] were 0.69, 0.829 and -0.0302, respectively. Moreover, the z-score in assay [8] was -5.11 (inactive); in assay [12], -0.577 (inactive); in [13], -4.9 (inactive); in [14] it was 36.4 (active); in [16], 0.354 (inactive).
